Sampled rows, rich in hits. Any-hit rate of the full collection: about 5.9%.
GLP1R cytotox: cytotoxicity in counter-screen for GLP-1R inverse agonists; AID 624418; HEK293 cAMP-luciferase reporter cells, luminescence, 24 h; Potency, µM (highest dose often 38.3 µM), actives largely listed as inhibitors; 410,000 compounds, 0.13% hits;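 note: loss of luciferase light is scored as toxicity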
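Compound-treated cells are incubated 24 hr at 37 deg C under 5% CO2 after a 12 hour attachment period, then luciferase detection reagent is added and luminescence is measured following 12 min at room temperature; lowered signal indicates toxicity.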
RORg inh: blocks mouse ROR gamma transcriptional activity | Potency, µM (doses to about 53.6 µM), usual class: inhibitors | Drosophila S2 Gal4-RORgamma UAS-luciferase reporter, 20 h | 310,000 compounds, 5.4% hits; note: nearly all actives have a fitted effect of over 60% in size
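A Gal4/UAS one-hybrid system in insect cells: metallothionein-promoter Gal4–ROR gamma fusion plus Photinus luciferase reporter. Copper sulfate 700 uM final, 20 hr ambient incubation, luminescent detection after 10 min with reagent.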
Gal4-VP16 FLuc: counter-screen for ROR gamma inhibitors: Gal4-VP16 reporter | Drosophila S2 Gal4-VP16 UAS-luciferase, luminescence, 20 h | Potency, µM (titrated, usually from 53.6 µM), most hits filed as inhibitors | 310,000 compounds, 3.5% hits | AID 2546;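 note: Gal4-VP16 expression switched on by copper sulfate through the metallothionein promoter; nearly all actives have a fitted effect of over 50% in size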
GLP-1R agonist: agonists of human GLP-1 receptor | P43220 | HEK293 GLP-1R CRE-luciferase, luminescence, 4-6 h; cells express a hypersensitive GLP-1R form | Potency, µM (series often up to 45.6 µM), actives largely listed as activators | 380,000 compounds, 0.007% hits
Target sequence (P43220 whole entry, looked up): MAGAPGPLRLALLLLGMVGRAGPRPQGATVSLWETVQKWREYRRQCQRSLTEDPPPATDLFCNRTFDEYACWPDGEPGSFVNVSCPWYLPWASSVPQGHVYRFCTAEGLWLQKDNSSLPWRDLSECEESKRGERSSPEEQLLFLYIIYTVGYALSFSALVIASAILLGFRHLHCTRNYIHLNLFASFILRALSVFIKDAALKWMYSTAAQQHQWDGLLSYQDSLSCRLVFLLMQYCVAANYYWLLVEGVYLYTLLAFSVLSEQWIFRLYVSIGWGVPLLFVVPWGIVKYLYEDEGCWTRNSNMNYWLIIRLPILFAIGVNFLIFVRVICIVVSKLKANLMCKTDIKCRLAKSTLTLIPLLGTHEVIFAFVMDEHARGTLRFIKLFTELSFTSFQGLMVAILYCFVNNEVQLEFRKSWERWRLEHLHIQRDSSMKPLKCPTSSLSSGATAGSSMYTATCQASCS
GLP-1R inv ag: inverse agonists of human GLP-1 receptor; P43220; HEK293 GLP-1R CRE-luciferase, luminescence, 24 h; GLP-1R form is constitutively active; Potency, µM (titrated, usually from 38.3 µM), actives largely listed as inhibitors; 410,000 compounds, 1.6% hits; AID 624417; note: nearly all actives have a fitted effect of over 55% in size
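Inverse agonists were sought by their lowering of basal cAMP reporter luciferase output in HEK293 cells stably carrying constitutively active human GLP-1R, after 24 h compound treatment.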
Large screens that a line does not name were inactive. Calls come from the whole dose curve; as a rule, active = well fitted curve in the direction sought with a large enough effect; inconclusive = small, poorly fitted or top-dose-only effect, or another doubt; inactive = no such curve, though single readings can be large; an effect the other way counts as inactive or inconclusive.

COc1cc(C)c(NC(=S)Nc2ccc(C)c(Cl)c2)cc1OC	RORg inh 11.2µM, Gal4-VP16 FLuc inconclusive
c1ccc(-c2nc(-c3ccccn3)no2)cc1	RORg inh 2.2µM, Gal4-VP16 FLuc 2µM
O=C(Nc1nccs1)c1cc2c(s1)-c1ccccc1OC2	RORg inh 5µM, Gal4-VP16 FLuc 4.5µM
NCCNC(=O)c1ccc(Cl)cn1	none (no result: GLP1R cytotox, GLP-1R inv ag)
CC(C)NC(=O)N1CCCC2(CCN(C(=O)c3cc(C(F)(F)F)cc(C(F)(F)F)c3)CC2)C1	none (no result: GLP1R cytotox, GLP-1R agonist, GLP-1R inv ag)
Cc1ccc(NC(=O)C2CCN(c3nc4ccccc4[nH]3)CC2)cc1Cl	GLP-1R inv ag inconclusive (no result: RORg inh, Gal4-VP16 FLuc, GLP-1R agonist)
COc1ccc(-c2nc3sc(CCNC(=O)Cc4ccccc4)c(C)n3n2)cc1	none (no result: RORg inh, Gal4-VP16 FLuc, GLP-1R agonist)
CCCC[C@H](CC(=O)c1ccccc1)[C@@H](OC(C)=O)C(=O)Oc1c(C(C)C)cccc1C(C)C	GLP-1R inv ag 3.5µM (no result: RORg inh, Gal4-VP16 FLuc)
CC12C=CC(=O)C=C1CCC1C2=CCC2(C)C1CC[C@@H]2C(=O)CN1CCN(c2cc(N3CCCC3)nc(N3CCCC3)n2)CC1 (some centres undefined)	none (no result: GLP1R cytotox, GLP-1R agonist, GLP-1R inv ag)
Cn1cccc1/C=N/NC(=O)c1sc2ccccc2c1Cl	RORg inh 0.45µM, Gal4-VP16 FLuc 3.2µM
C(=N\NC1=Nc2cccc3cccc1c23)/c1cccnc1	GLP1R cytotox inconclusive, RORg inh inconclusive, GLP-1R inv ag inconclusive
COc1ccc(OC)c(NC(=O)Cc2coc3ccc(C(C)C)cc23)c1	GLP-1R inv ag inconclusive (no result: RORg inh, Gal4-VP16 FLuc, GLP-1R agonist)
Cc1cccnc1NC(=O)C1CC(=O)N(c2ccc3c(c2)OCCO3)C1 (centres undefined)	none (no result: RORg inh, Gal4-VP16 FLuc)
NC(=S)c1ncc(C(F)(F)F)cc1Cl	none
Cc1ccc(/C=N/Nc2nc(Cl)c(Cl)cc2Cl)s1	RORg inh 11µM, Gal4-VP16 FLuc inconclusive, GLP-1R inv ag inconclusive
CCn1c(C)nnc1SCC(=O)Nc1ccc(Cl)cc1	none
COc1ccc(C(=O)NC(=S)N(C)C2CCCCC2)cc1Br	GLP1R cytotox inconclusive, RORg inh 0.71µM, Gal4-VP16 FLuc 0.71µM, GLP-1R inv ag inconclusive
Fc1cccc(NC(=S)N2CCc3ccccc32)c1	GLP1R cytotox inconclusive, RORg inh 8.9µM, Gal4-VP16 FLuc inconclusive, GLP-1R inv ag inconclusive
Cn1nc(C(=O)Nc2c(-c3ccccc3)nc3sccn23)c2ccccc2c1=O	RORg inh 10µM, Gal4-VP16 FLuc inconclusive
Cc1ccccc1OCCn1c(=S)[nH]c2ccccc21	GLP1R cytotox inconclusive, RORg inh 2.5µM, Gal4-VP16 FLuc 4.5µM, GLP-1R inv ag inconclusive
Cc1[nH]n2c(=O)c3c(nc2c1-c1ccccc1)CCC3	RORg inh 13µM, Gal4-VP16 FLuc inconclusive
Cc1ccc(C)c(NC(=O)CSc2nnc(-c3cc4occc4n3C)n2-c2ccccc2C)c1	GLP-1R inv ag 11µM (no result: RORg inh, Gal4-VP16 FLuc, GLP-1R agonist)
O=C(NC(NC(=S)Nc1ccc(Cl)c(Cl)c1)C(Cl)(Cl)Cl)c1ccco1 (centres undefined)	GLP1R cytotox inconclusive, Gal4-VP16 FLuc inconclusive, GLP-1R inv ag 3.5µM
O=C1C(SCCO)=C(SCCO)C(=O)c2ccccc21	RORg inh 0.63µM, Gal4-VP16 FLuc 0.79µM
CCS(=O)(=O)N1CCc2cc(C(=O)NCc3ccc(Cl)cc3)ccc21	none (no result: RORg inh, Gal4-VP16 FLuc, GLP-1R agonist)
O=C(c1ccco1)N1CCC2(CCCN(c3ncccn3)C2)CC1	none (no result: GLP1R cytotox, GLP-1R agonist, GLP-1R inv ag)
O=c1c2c(nc3c(-c4ccccc4)c[nH]n13)CCCC2	RORg inh 10µM, Gal4-VP16 FLuc inconclusive
CCNC(=O)c1c(NC(=O)c2nc(S(=O)(=O)CC)ncc2Cl)sc2c1CCCC2	none (no result: RORg inh, Gal4-VP16 FLuc, GLP-1R agonist)
COc1ccc(OC)c(NC(=O)COC(=O)COc2c(Cl)cc(Cl)c3ccc(C)nc23)c1	none (no result: RORg inh, Gal4-VP16 FLuc)
c1ccc(OCCCCn2cnc3ccccc32)cc1	RORg inh 13µM, Gal4-VP16 FLuc inconclusive
C=C(C)CSc1cc(C)c(C#N)c2nc3ccccc3n12	RORg inh inconclusive, Gal4-VP16 FLuc 4µM
C[C@@H]1C=C[C@](Cc2ccccc2)(C(=O)NCCN2CCOCC2)N1C(=O)c1ccccc1	none (no result: GLP1R cytotox, GLP-1R agonist, GLP-1R inv ag)
Cc1ccc(C(O)(c2ccccc2)c2ccccc2C(C)N(C)C)c(C)c1 (centres undefined)	GLP1R cytotox inconclusive, GLP-1R inv ag 10µM
Cc1cccc(NC(=O)CSc2nc(-c3cccs3)cc(C(F)(F)F)c2C#N)c1	none (no result: RORg inh, Gal4-VP16 FLuc, GLP-1R agonist)
CCN(CC)C(=O)Cn1nnc2sc(-c3ccccc3)cc2c1=O	none (no result: RORg inh, Gal4-VP16 FLuc, GLP-1R agonist)
S=C(Nc1ccccc1)N1CCc2ccccc21	RORg inh 11µM, Gal4-VP16 FLuc 16µM
O=C(NCc1cccc(Cl)c1)c1ccc2c(Cl)c3c(nc2c1)CCCC3	none (no result: RORg inh, Gal4-VP16 FLuc)
Cc1cc(NC(=S)Nc2ccc(C)c(Cl)c2)n[nH]1	GLP1R cytotox inconclusive, RORg inh 0.35µM, Gal4-VP16 FLuc 1µM, GLP-1R inv ag inconclusive
C=CCOC(=O)C1=C(C)NC(C)=C(C(=O)OCC=C)C1c1ccco1	GLP-1R inv ag 11µM
CCC(=O)NC(=S)Nc1ccccc1C(=O)OC	RORg inh 12.6µM, Gal4-VP16 FLuc inconclusive
CC1=NN(/C(=N\c2nnc(C)s2)Nc2ccc(C)cc2)[C@H](c2ccc(C)cc2)S1	GLP-1R inv ag 10µM
NCCCC[C@H](NC(=O)CNC(=O)[C@@H]1CCCN1C(=O)[C@H](Cc1ccc(O)cc1)NC(=O)CN)C(=O)N[C@@H](Cc1ccccc1)C(=O)O	none (no result: GLP1R cytotox, GLP-1R agonist, GLP-1R inv ag)
COc1cccc(CNC(=O)[C@@H]2CCCN2)c1	none (no result: RORg inh, Gal4-VP16 FLuc)
O=C1[C@H]2[C@H]3[C@H](O)[C@H](O)C/C(=N/OC[C@@H](O)COCc4ccco4)[C@@H]3CC[C@@H]2C(=O)N1C[C@@H]1CCCO1	none (no result: GLP1R cytotox, GLP-1R agonist, GLP-1R inv ag)
CCN1C(=O)/C(=C/c2nc3ccccc3c(=O)n2-c2ccccc2)c2ccccc21	GLP-1R inv ag 2µM
CCN(CC)S(=O)(=O)c1ccc(O)c(NS(=O)(=O)c2ccccc2F)c1	RORg inh 10µM
CC(C(=O)Nc1ccccc1-c1ccccc1)N1CCN(S(=O)(=O)c2ccccc2)CC1 (centres undefined)	none
O=C(Cc1cn(Cc2cccc(Cl)c2)c2ccccc12)N1CCCCCC1	GLP-1R inv ag 10µM
CCC(C)(C)C(=O)O[C@@H]1C[C@H](C)C=C2C=C[C@H](C)[C@@H](CC[C@H]3C[C@@H](O)CC(=O)O3)[C@H]21	none (no result: GLP1R cytotox, GLP-1R inv ag)
CNCc1ccccc1Sc1cc(O)ccc1O	GLP1R cytotox inconclusive, RORg inh 15.8µM, Gal4-VP16 FLuc inconclusive, GLP-1R inv ag inconclusive
Cc1cccc(OCC(=O)Nc2cccc(OCc3cc(=O)n4cccc(C)c4n3)c2)c1	none (no result: RORg inh, Gal4-VP16 FLuc, GLP-1R agonist)
O=C(N/N=C/c1c[nH]c2ccccc12)c1sc2ccccc2c1Cl	RORg inh inconclusive, Gal4-VP16 FLuc inconclusive, GLP-1R inv ag inconclusive
Cc1ccc(NC(=S)NCCSc2ccc(Cl)cc2)c(C)c1	GLP1R cytotox inconclusive, RORg inh 0.79µM, Gal4-VP16 FLuc 1µM, GLP-1R inv ag 10µM
Cc1ccc(CNC(=S)N2CCOCC2)cc1	none

Source: PubChem (National Center for Advancing Translational Sciences (NCATS))
